Measured values: PubChem BioAssay (NCI)
About 83,000 compounds went through this panel and 20% of them were active in at least one assay; those are over-represented in the sample as a whole.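 48-hour exposure, single concentration, 96-well plates; percent growth endpoint where 0 means no net growth. Active: below 10.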 Calls of active or inactive are those of the source.

Key:
Assay in all cases: NCI-60 one-dose screen, 48 h (100 = growth as untreated, 0 = no growth, -100 = all killed)
Conditions in all cases: 10 µM unless noted
SK-MEL-2 melanoma = system: SK-MEL-2 melanoma
EKVX NSCLC = system: EKVX NSCLC
SN12C renal = system: SN12C renal
UO-31 renal = system: UO-31 renal
TK-10 renal = system: TK-10 renal
ACHN renal = system: ACHN renal
CAKI-1 renal = system: CAKI-1 renal
A498 renal = system: A498 renal
CCRF-CEM leukemia = system: CCRF-CEM leukemia
MOLT-4 leukemia = system: MOLT-4 leukemia
SR leukemia = system: SR leukemia
RPMI-8226 leukemia = system: RPMI-8226 leukemia
OVCAR-8 ovarian = system: OVCAR-8 ovarian
OVCAR-5 ovarian = system: OVCAR-5 ovarian
OVCAR-4 ovarian = system: OVCAR-4 ovarian
SK-OV-3 ovarian = system: SK-OV-3 ovarian
IGROV1 ovarian = system: IGROV1 ovarian
OVCAR-3 ovarian = system: OVCAR-3 ovarian
HS 578T breast = system: HS 578T breast
NCI/ADR-RES ovarian = system: NCI/ADR-RES ovarian

Measured: growth

O=C(CN1CCN(c2cc(=O)[nH]c3ccc(F)cc23)CC1)N(c1ccccc1)c1ccccc1
inactive: SK-MEL-2 melanoma 106% | EKVX NSCLC 96.8% | SN12C renal 97.1% | UO-31 renal 90.3% | TK-10 renal 98.7% | ACHN renal 105% | CAKI-1 renal 95.1% | A498 renal 83.7% | CCRF-CEM leukemia 102% | MOLT-4 leukemia 99.5% | SR leukemia 90.8% | RPMI-8226 leukemia 115% | OVCAR-8 ovarian 108% | OVCAR-5 ovarian 102% | OVCAR-4 ovarian 101% | SK-OV-3 ovarian 109% | IGROV1 ovarian 99.8% | OVCAR-3 ovarian 109% | HS 578T breast 101% | NCI/ADR-RES ovarian 102%

COc1ccc2[nH]cc(-c3nc(N)nnc3-c3cn(C)c4ccc(Br)cc34)c2c1
inactive: EKVX NSCLC 38.1% | SN12C renal 42.6% | UO-31 renal 40.7% | TK-10 renal 54.3% | ACHN renal 40.5% | CAKI-1 renal 29.1% | MOLT-4 leukemia 10.7% | OVCAR-8 ovarian 42.8% | OVCAR-5 ovarian 56.5% | OVCAR-4 ovarian 63.6% | SK-OV-3 ovarian 44% | IGROV1 ovarian 38.9% | HS 578T breast 16.9% | NCI/ADR-RES ovarian 64.3%
active: SK-MEL-2 melanoma 9.85% | A498 renal -1.71% | CCRF-CEM leukemia 2.97% | SR leukemia 9.35% | RPMI-8226 leukemia 6.31% | OVCAR-3 ovarian -8.84%

CCCCCC[n+]1ccc(SCC(=O)n2ccc3ccccc32)c2ccccc21
inactive: SK-MEL-2 melanoma 94.3% | EKVX NSCLC 83.8% | SN12C renal 88.8% | UO-31 renal 68.6% | TK-10 renal 108% | ACHN renal 87.2% | CAKI-1 renal 78.4% | A498 renal 115% | CCRF-CEM leukemia 77.3% | MOLT-4 leukemia 79.4% | SR leukemia 56.6% | RPMI-8226 leukemia 49.6% | OVCAR-8 ovarian 92.1% | OVCAR-5 ovarian 98.4% | OVCAR-4 ovarian 58.6% | SK-OV-3 ovarian 89.9% | IGROV1 ovarian 74.1% | OVCAR-3 ovarian 84.7% | HS 578T breast 97.6% | NCI/ADR-RES ovarian 103%

C[C@H]1OCC2(CCN(c3cnc(C(=O)Nc4cc(F)cc5cccnc45)cn3)CC2)[C@H]1N
active: SR leukemia -0.453%
inactive: SK-MEL-2 melanoma 101% | EKVX NSCLC 77.2% | SN12C renal 46.5% | UO-31 renal 38.9% | TK-10 renal 82.2% | ACHN renal 33.7% | CAKI-1 renal 40.9% | A498 renal 65.2% | CCRF-CEM leukemia 15.6% | MOLT-4 leukemia 16.8% | RPMI-8226 leukemia 42.1% | OVCAR-8 ovarian 77.6% | OVCAR-5 ovarian 74.3% | OVCAR-4 ovarian 10.5% | SK-OV-3 ovarian 98.8% | IGROV1 ovarian 20.1% | OVCAR-3 ovarian 19.5% | HS 578T breast 60.8% | NCI/ADR-RES ovarian 72.2%

Fc1ccc2nc(-c3cnn4cccnc34)sc2c1
inactive: SK-MEL-2 melanoma 119% | EKVX NSCLC 61.8% | SN12C renal 90.2% | UO-31 renal 46.8% | TK-10 renal 123% | ACHN renal 78.9% | CAKI-1 renal 68.9% | A498 renal 89.7% | CCRF-CEM leukemia 102% | MOLT-4 leukemia 80.3% | SR leukemia 78% | RPMI-8226 leukemia 87.6% | OVCAR-8 ovarian 83.5% | OVCAR-5 ovarian 101% | OVCAR-4 ovarian 63.5% | SK-OV-3 ovarian 81% | IGROV1 ovarian 49.2% | OVCAR-3 ovarian 84.2% | HS 578T breast 90.1% | NCI/ADR-RES ovarian 96.6%

Cc1cc2nc(C(Cl)Cl)nc(-c3ccc(S(=O)(=O)N(C)C)cc3)n2n1
inactive: SK-MEL-2 melanoma 93% | EKVX NSCLC 48.7% | SN12C renal 55% | UO-31 renal 65.7% | TK-10 renal 85% | ACHN renal 25.2% | CAKI-1 renal 45% | A498 renal 90.9% | CCRF-CEM leukemia 40.8% | MOLT-4 leukemia 28.4% | SR leukemia 11.8% | RPMI-8226 leukemia 55.3% | OVCAR-8 ovarian 33.9% | OVCAR-5 ovarian 67.3% | OVCAR-4 ovarian 57.2% | SK-OV-3 ovarian 50.5% | IGROV1 ovarian 23.1% | OVCAR-3 ovarian 78.4% | HS 578T breast 72.7% | NCI/ADR-RES ovarian 26.3%

CCOC(=O)C1=C(C)NC(C)=C(C(=O)OC(C)C)C1c1cccc(C#N)c1 (stereo not given)
inactive: SK-MEL-2 melanoma 106% | EKVX NSCLC 90.7% | SN12C renal 97.8% | UO-31 renal 93.3% | TK-10 renal 106% | ACHN renal 96.7% | CAKI-1 renal 84.7% | A498 renal 83.9% | CCRF-CEM leukemia 103% | MOLT-4 leukemia 88.8% | SR leukemia 90.9% | RPMI-8226 leukemia 108% | OVCAR-8 ovarian 103% | OVCAR-5 ovarian 99.1% | OVCAR-4 ovarian 104% | SK-OV-3 ovarian 132% | IGROV1 ovarian 103% | OVCAR-3 ovarian 105% | HS 578T breast 98% | NCI/ADR-RES ovarian 95%

Cc1[nH]c(C(=O)Nc2ccccc2OCc2cccc(C(=O)NC3CCCNC3)c2)c(Cl)c1Cl (stereo not given)
active: EKVX NSCLC -80.4% | SN12C renal -72.9% | UO-31 renal -13% | TK-10 renal -75% | ACHN renal -86.8% | CAKI-1 renal -91.3% | CCRF-CEM leukemia 2.33% | MOLT-4 leukemia -25.3% | SR leukemia -30.5% | RPMI-8226 leukemia -19.1% | OVCAR-8 ovarian -44.3% | OVCAR-5 ovarian -87.8% | OVCAR-4 ovarian -73.4% | IGROV1 ovarian -71.3% | OVCAR-3 ovarian -85.7% | NCI/ADR-RES ovarian -2.67%
inactive: SK-MEL-2 melanoma 102% | A498 renal 66.2% | SK-OV-3 ovarian 108% | HS 578T breast 93%

Cc1ccc(S(=O)(=O)NCCCNc2nccc(-c3[nH]c(-c4ccccc4)nc3-c3ccc(F)c(O)c3)n2)cc1
inactive: SK-MEL-2 melanoma 24.8% | EKVX NSCLC 94.9% | SN12C renal 99.2% | UO-31 renal 115% | TK-10 renal 134% | ACHN renal 85.8% | CAKI-1 renal 90.7% | A498 renal 76.3% | CCRF-CEM leukemia 39.7% | MOLT-4 leukemia 39.2% | SR leukemia 33.8% | RPMI-8226 leukemia 53.7% | OVCAR-8 ovarian 86.7% | OVCAR-5 ovarian 143% | OVCAR-4 ovarian 107% | SK-OV-3 ovarian 117% | IGROV1 ovarian 99% | OVCAR-3 ovarian 132% | HS 578T breast 99.6% | NCI/ADR-RES ovarian 104%

CCOC(=O)c1cccc(NC2=C(Cl)C(=O)c3nc(C)ccc3C2=O)c1
inactive: SK-MEL-2 melanoma 105% | EKVX NSCLC 92.1% | SN12C renal 95.5% | UO-31 renal 93.1% | TK-10 renal 119% | ACHN renal 96.1% | CAKI-1 renal 108% | A498 renal 88.8% | CCRF-CEM leukemia 15% | MOLT-4 leukemia 48.5% | SR leukemia 37.1% | RPMI-8226 leukemia 53.3% | OVCAR-8 ovarian 97.8% | OVCAR-5 ovarian 104% | OVCAR-4 ovarian 53.7% | SK-OV-3 ovarian 98% | IGROV1 ovarian 17.3% | OVCAR-3 ovarian 46.1% | HS 578T breast 111% | NCI/ADR-RES ovarian 94.6%

Cc1ccc2c(n1)C(=O)C(Cl)=C(Nc1ccc(C)c(C)c1)C2=O
inactive: SK-MEL-2 melanoma 40% | EKVX NSCLC 52.6% | UO-31 renal 44% | TK-10 renal 140% | ACHN renal 57% | CAKI-1 renal 90% | A498 renal 71.8% | CCRF-CEM leukemia 30.8% | MOLT-4 leukemia 60.1% | SR leukemia 28.1% | RPMI-8226 leukemia 11.1% | OVCAR-8 ovarian 67.2% | OVCAR-5 ovarian 91.6% | SK-OV-3 ovarian 99.1% | HS 578T breast 32.8% | NCI/ADR-RES ovarian 63.1%
active: SN12C renal 0.141% | OVCAR-4 ovarian -29% | IGROV1 ovarian -45.5% | OVCAR-3 ovarian -21.4%

N#Cc1c(-c2cccs2)cc(-c2cnccn2)nc1SCC(=O)N/N=C/c1ccccc1
active: TK-10 renal -14.7% | RPMI-8226 leukemia -23.7% | OVCAR-4 ovarian 3.09%
inactive: SK-MEL-2 melanoma 103% | EKVX NSCLC 56.2% | SN12C renal 45.5% | UO-31 renal 75.8% | ACHN renal 56.9% | CAKI-1 renal 48.2% | A498 renal 87.8% | CCRF-CEM leukemia 62.6% | MOLT-4 leukemia 71.8% | SR leukemia 55.9% | OVCAR-8 ovarian 43.4% | OVCAR-5 ovarian 87.2% | SK-OV-3 ovarian 106% | IGROV1 ovarian 61.9% | OVCAR-3 ovarian 27.7% | HS 578T breast 40.7% | NCI/ADR-RES ovarian 37%

CN1CCN(c2ccc(Nc3nc(NCCCNS(=O)(=O)c4ccccc4)c4sccc4n3)cc2)CC1
inactive: SK-MEL-2 melanoma 106% | EKVX NSCLC 97.6% | SN12C renal 72.7% | UO-31 renal 69.2% | TK-10 renal 145% | ACHN renal 20.2% | CAKI-1 renal 30.8% | A498 renal 131% | CCRF-CEM leukemia 37.9% | MOLT-4 leukemia 26% | RPMI-8226 leukemia 14.6% | OVCAR-8 ovarian 65.8% | OVCAR-5 ovarian 78.3% | OVCAR-4 ovarian 56.5% | SK-OV-3 ovarian 122% | IGROV1 ovarian 79.7% | OVCAR-3 ovarian 74.3% | HS 578T breast 80.3% | NCI/ADR-RES ovarian 86.4%
active: SR leukemia 2.4%

C#Cc1cc(C(=O)Nc2ccc(CNCCN3CCOCC3)c(C(F)(F)F)c2)ccc1C
inactive: SK-MEL-2 melanoma 104% | EKVX NSCLC 84.7% | SN12C renal 93.5% | UO-31 renal 72.7% | TK-10 renal 108% | ACHN renal 98.4% | CAKI-1 renal 82.7% | A498 renal 90.4% | CCRF-CEM leukemia 98.7% | MOLT-4 leukemia 81.6% | SR leukemia 67.8% | RPMI-8226 leukemia 74.5% | OVCAR-8 ovarian 105% | OVCAR-5 ovarian 98.6% | OVCAR-4 ovarian 79.1% | SK-OV-3 ovarian 94.1% | IGROV1 ovarian 101% | OVCAR-3 ovarian 94.1% | HS 578T breast 81.4% | NCI/ADR-RES ovarian 94.3%

Cn1cc(-c2nnc(N)nc2-c2c[nH]c3ccc(F)cc23)c2cc(Br)ccc21
inactive: SK-MEL-2 melanoma 11.8% | EKVX NSCLC 27.7% | SN12C renal 38.1% | UO-31 renal 41.3% | TK-10 renal 61.5% | ACHN renal 40.6% | CAKI-1 renal 28% | OVCAR-8 ovarian 34.4% | OVCAR-5 ovarian 68.3% | OVCAR-4 ovarian 50.1% | SK-OV-3 ovarian 33.7% | IGROV1 ovarian 34.6% | OVCAR-3 ovarian 10.7% | NCI/ADR-RES ovarian 15.2%
active: A498 renal 3.05% | CCRF-CEM leukemia -4.24% | MOLT-4 leukemia -21.3% | SR leukemia 4.93% | RPMI-8226 leukemia 5.9% | HS 578T breast 7.85%
